Measurements taken from PubChem BioAssay AID1053127 (Broad Institute, 2014).
Results with a measured potency or affinity are listed apart. Activity calls are given as the source filed them.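 The calls were made as follows: active = compounds whose fitted curve of lowered CTGF expression reaches half effect within a set concentration limit; inconclusive = flat moderate drop in CTGF, or unreliable curve fit; inactive = the rest.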

assay: YAP1 overexpression rescue of CTGF inhibition – DLD1 cells, RT-qPCR, cherry-pick, mechanism study for YAP1 pathway inhibitor project, dose response (AID 1053127); details: DLD1 YAP1-overexpressing, CTGF mRNA qPCR, 24 h; series mostly up to 26 µM

outcome, inactive:
C[C@H](CO)N1C[C@H](C)[C@H](CN(C)Cc2ccc(Oc3ccccc3)cc2)OCc2ccccc2-c2ccccc2C1=O
CNC[C@H]1Oc2c(NC(=O)Nc3cccc4ccccc34)cccc2C(=O)N([C@H](C)CO)C[C@@H]1C
COc1ccc2c3c([nH]c2c1)[C@H](CO)NCC31CCN(C(=O)Cc2cccnc2)CC1
C[C@H]1CC=CC[C@@H](c2ccc(F)cc2)NC(=O)[C@H](Cc2ccccc2)N(C)C(=O)c2ccccc2O1 (mixture of isomers)
CN(C)C(=O)c1ccc(-c2cccc(-c3nc(C(=O)NCc4ccccc4)cc4c3[C@@H](CCO)N([S@](=O)C(C)(C)C)C4)c2)cc1
C[C@H](CO)N1C[C@H](C)[C@@H](CN(C)S(=O)(=O)c2ccc([N+](=O)[O-])cc2)OCc2ccccc2-c2c(n(C)c3ccccc23)C1=O
C[C@H]1CN([C@@H](C)CO)C(=O)c2cc(C#Cc3ccccc3)cnc2O[C@H]1CN(C)C(=O)c1ccccc1
O=C(Nc1ccccc1)[C@@H]1[C@@H](CO)[C@@H]2Cn3c(cccc3=O)[C@H]1N2C(=O)c1ccc(F)cc1
C[C@@H]1CN([C@@H](C)CO)C(=O)c2ccccc2-c2ccccc2CO[C@@H]1CN(C)S(=O)(=O)c1cn(C)cn1
COc1cccc(-c2ccc([C@@H]3[C@@H](C#N)N(C(=O)Cc4ccncc4)[C@@H]3CO)cc2)c1
Cc1ccc(S(=O)(=O)N2CC[C@@H]3[C@H]2c2cc(-c4cccc(C(=O)N(C)C)c4)ccc2N[C@@H]3CO)cc1
Cc1ccc(S(=O)(=O)Nc2ccc3c(c2)C(=O)N([C@H](C)CO)C[C@@H](C)[C@H](CN(C)S(=O)(=O)c2cccs2)OCCCC[C@@H](C)O3)cc1
Cc1ccc(S(=O)(=O)Nc2ccc3c(c2)CC(=O)N([C@H](C)CO)C[C@@H](C)[C@@H](CN(C)S(=O)(=O)c2ccccc2)O3)cc1
O=S(=O)(Cc1ccccc1)N1CC2(C1)[C@H](c1ccccc1)[C@H](CO)N2CC1CCCC1
C[C@H]1CN([C@@H](C)CO)C(=O)c2cccc(NC(=O)c3nc4ccccc4s3)c2O[C@@H]1CN(C)C(=O)Nc1ccc2c(c1)OCO2
COCC(=O)N1CC[C@@H]2[C@H](CO)Nc3ccc(C#Cc4ccc(F)cc4)cc3[C@@H]21
C[C@@H]1CN([C@H](C)CO)C(=O)c2ccccc2-c2ccccc2CO[C@@H]1CN(C)Cc1cccc2c1OCCCO2
CCC(=O)N1C[C@H](C)[C@@H](OC)CN(C)C(=O)c2cc(NC(=O)Nc3ccc(Cl)cc3)ccc2OC[C@@H]1C
CC(C)NC(=O)N[C@@H]1CC[C@H](CC(=O)NCCCN(C)C)O[C@@H]1CO
CC(C)(C)[S@](=O)N1Cc2cc(C(=O)NCc3ccccn3)nc(-c3cccc(-c4ccccc4F)c3)c2[C@@H]1CCO
CO[C@@H]1CN(C)C(=O)c2cc(NS(=O)(=O)c3ccccc3C)ccc2OC[C@@H](C)N(S(=O)(=O)c2ccccc2)C[C@H]1C
O=C(CC1CC1)N1CC(=O)N2[C@H](CO)[C@@H](c3ccc(C#Cc4cccc(F)c4)cc3)[C@H]2C1
CCCNC(=O)N1[C@H](C#N)[C@@H](c2ccc(C#Cc3cccc(F)c3)cc2)[C@@H]1CO
O=C([C@H]1[C@H](CO)[C@H]2Cn3c(ccc(-c4ccc(F)cc4)c3=O)[C@H]2N1Cc1cocn1)N1CCCCC1
C/C=C/c1cccc(-c2nc(C(=O)Nc3nccs3)cc3c2[C@@H](CCO)N(C(=O)NC(C)C)C3)c1
COc1ccc(CN(C)C[C@H]2Oc3ccc(NC(=O)Nc4ccc5c(c4)OCO5)cc3CC(=O)N([C@@H](C)CO)C[C@H]2C)cc1
CCCC#Cc1ccc([C@@H]2[C@@H](C#N)N(C(=O)CN3CCOCC3)[C@H]2CO)cc1
CCc1nc(N2[C@H](CO)[C@@H](c3ccccc3-c3ccc(F)cc3)[C@@H]2C#N)sc1C
Cc1ccc(S(=O)(=O)N2CC[C@H]3[C@H](CO)Nc4ccc(-c5cccc(C(=O)N(C)C)c5)cc4[C@H]32)cc1
